Measurements taken from PubChem BioAssay (NCATS).
“And” between values parts separate entries of the source, which are not always exact repeats. Identical values can stand only once. Inconclusive results are not listed. Entries that show only a call come without a potency. Where a structure was tested more than once in an assay, its records may differ in their call. The source made the active and inactive calls. Unless noted, the call rests on the fitted dose curve; in most records, active means well fitted curve in the direction sought with a large enough effect; inconclusive means small, poorly fitted or top-dose-only effect, or another doubt; inactive means no such curve, though single readings can be large; an effect the other way counts as inactive or inconclusive.

Key:
[1] = molecular target: Phospholipid hydroperoxide glutathione peroxidase GPX4 (Homo sapiens) (UniProt P36969); assay: Primary qHTS Assay for Inhibitors of Recombinant Selenoprotein Glutathione Peroxidase 4 (GPX4) (AID 1845192); further: nearly all actives have a fitted effect of over 65% in size; further: potency means the concentration at half of the fitted maximal effect
Sequence of Phospholipid hydroperoxide glutathione peroxidase GPX4 (Homo sapiens) (P36969 whole entry, looked up): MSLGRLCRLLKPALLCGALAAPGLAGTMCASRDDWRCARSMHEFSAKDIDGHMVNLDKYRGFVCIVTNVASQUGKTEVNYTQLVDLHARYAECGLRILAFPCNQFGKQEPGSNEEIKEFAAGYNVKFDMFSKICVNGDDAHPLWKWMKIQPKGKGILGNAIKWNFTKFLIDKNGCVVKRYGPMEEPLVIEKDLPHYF
Method in brief: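 GR-coupled readout: 100 nM GR, 1 mM GSH, 0.5 mM NADPH; NADPH fluorescence (ex 340/em 450 nm) read at t=0 and after 15 min RT. GPX4 200 nM, preincubated 30 min with compound; substrate 0.5 mM CHP.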

[2] = qHTS drug screen for cell cycle checkpoint inhibitors in PARPi-resistant BRCA-mutant ovarian cancer cell lines. (AID 1963452; calls by dose curve); details: PEO1/OlaR viability, CellTiter-Glo luminescence, 96 h, stronger effect = lower value
Method in brief: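 PEO1, PEO4 and PEO1/OlaR ovarian cancer cells, 600 per well, exposed 96 h at 37C to a dilution series. Viability read by CellTiter-Glo luminescence, normalized to DMSO and empty wells; activity summarized as Z-AUC.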

[3] = molecular target: Glutathione peroxidase 1 (Homo sapiens) (UniProt P07203); assay: Primary qHTS Assay for Inhibitors of Recombinant Selenoprotein Glutathione Peroxidase 1 (GPX1) (AID 1845191); further: nearly all actives have a fitted effect of over 65% in size; further: potency means the concentration at half of the fitted maximal effect
Sequence of Glutathione peroxidase 1 (Homo sapiens) (P07203 whole entry, looked up): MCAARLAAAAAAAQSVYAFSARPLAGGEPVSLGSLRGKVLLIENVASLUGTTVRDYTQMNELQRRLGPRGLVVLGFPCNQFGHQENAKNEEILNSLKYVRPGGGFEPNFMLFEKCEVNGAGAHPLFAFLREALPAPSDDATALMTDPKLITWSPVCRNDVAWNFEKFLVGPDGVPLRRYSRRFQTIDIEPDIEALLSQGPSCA
Method in brief: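 Recombinant GPX1 (10 nM final) was preincubated with compound for 30 min at room temperature, then reacted with 1 mM GSH, 0.5 mM CHP, 0.5 mM NADPH and 100 nM glutathione reductase; NADPH fluorescence (340/450 nm) was read at 0 and 15 min.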

[4] = molecular target: Luciferin 4-monooxygenase (Photinus pyralis) (UniProt P08659); assay: Primary firefly luciferase (FLuc) qHTS assay for identification of artifact compounds. (AID 1845220); details: outcome: dose series up to 54.1 µM; further: series mostly up to about 54 µM; nearly all actives have a fitted effect of over 60% in size
Method in brief: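 In this counter-screen for luciferase artifacts, test compounds met substrate (10 uM each luciferin and ATP) before 10 nM enzyme started the reaction. Light output was measured 5 min later.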

[5] = Primary fluorescence-based thiol-reactive (MSTI) qHTS assay for identification of artifact compounds. (AID 1845221);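 further: series mostly up to about 54 µM; thiol-reactive compounds lower the probe fluorescence signal; nearly all actives have a fitted effect of over 65% in size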
Method in brief: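 Probe: MSTI 4 uM, PBS pH 7.4, 2% DMSO. Incubation 1 h, RT, light-protected. Readout fluorescence 525/598 nm.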

[6] = Primary redox qHTS assay for identification of artifact compounds. (AID 1845223)
Method in brief: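 Amplex Red (25 uM) and HRP (250 mU/mL) in HBSS, with compounds for 15 min, then 250 uM DTT for 30 min, room temperature, dark. Fluorescence 525/598 nm read; normalized to DMSO and 10 uM DA3003; Hill fit.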

[7] = measured here: PEO1 parental Z-AUC

Q: For Cc1nc(NS(=O)(=O)c2ccc(N)cc2)nc(C)c1Br, which Potency [1] is on record?
A: Its Potency is “inactive”.

Q: Which Potency [1] does the source give for C[Se]CC[C@H](N)C(=O)O here?
A: Its Potency is “inactive”.

Q: With NCCCC[C@H](N)C(=O)O as the molecule, how does the outcome [1] read?
A: The outcome was “inactive [at 0.409 µM]”.

Q: For O=C(OC[C@H]1O[C@@H](OC(=O)c2cc(O)c(O)c(OC(=O)c3cc(O)c(O)c(O)c3)c2)[C@H](OC(=O)c2cc(O)c(O)c(OC(=O)c3cc(O)c(O)c(O)c3)c2)[C@@H](OC(=O)c2cc(O)c(O)c(OC(=O)c3cc(O)c(O)c(O)c3)c2)[C@@H]1OC(=O)c1cc(O)c(O)c(OC(=O)c2cc(O)c(O)c(O)c2)c1)c1cc(O)c(O)c(OC(=O)c2cc(O)c(O)c(O)c2)c1, which Potency [1] is on record?
A: Its Potency is 4.47 µM (active).

Q: With CC(C)Cc1ccc([C@@H](C)C(=O)NS(C)(=O)=O)cc1 as the molecule, how does the Potency [1] read?
A: The Potency was “inactive”.

Q: What about the Z-AUC [2] of the same molecule?
A: The Z-AUC was 1.32 (inactive).

Q: And the Z-AUC [2, 7]?
A: The Z-AUC was 0.781.

Q: And the Z-AUC ([2]; measured here: PEO4 Z-AUC)?
A: Its Z-AUC is 0.752.

Q: For Cc1ncc(COP(=O)(O)O)c(CN)c1O, which Potency [1] is on record?
A: The Potency was “inactive”.

Q: Which Potency [1] does the source give for C[C@H](NCCc1ccc(O)cc1)[C@H](O)c1ccc(O)cc1 here?
A: Its Potency is “inactive”.

Q: What does the source list for CC[C@H]1OC(=O)[C@H](C)[C@@H](O[C@H]2C[C@@](C)(OC)[C@@H](O)[C@H](C)O2)[C@H](C)[C@@H](O[C@@H]2O[C@H](C)C[C@H](N(C)C)[C@H]2O)[C@](C)(O)C[C@@H](C)CN(C)[C@H](C)[C@@H](O)[C@]1(C)O?
A: Potency [1]: inactive; Z-AUC [2]: 1.04 (inactive); Z-AUC [2, 7]: 0.718; Z-AUC ([2]; measured here: PEO4 Z-AUC): 1.23

Q: With CCC[C@@H]1C[C@@H](C(=O)N[C@@H]([C@H]2O[C@H](SC)[C@H](O)[C@@H](O)[C@H]2O)[C@H](C)Cl)N(C)C1 as the molecule, how does the Potency [3] read?
A: The Potency was “inactive”.

Q: And the Potency [1]?
A: Its Potency is “inactive”.

Q: What about the Z-AUC [2] of the same molecule?
A: Its Z-AUC is 1.72 (inactive).

Q: What about the Z-AUC [2, 7] of the same molecule?
A: The Z-AUC was 1.69.

Q: What about the Z-AUC ([2]; measured here: PEO4 Z-AUC) of the same molecule?
A: The Z-AUC was 1.63.

Q: For C[C@H]1O[C@@H](O[C@H]2[C@@H](O)C[C@H](O[C@H]3[C@@H](O)C[C@H](O[C@H]4CC[C@@]5(C)[C@H](CC[C@@H]6[C@@H]5C[C@@H](O)[C@]5(C)[C@@H](C7=CC(=O)OC7)CC[C@]65O)C4)O[C@@H]3C)O[C@@H]2C)C[C@H](O)[C@@H]1O, which Potency [1] is on record?
A: The Potency was “inactive”.

Q: And the outcome [4]?
A: The outcome was “inactive”.

Q: And the outcome [5]?
A: The outcome was “inactive”.

Q: And the outcome [6]?
A: The outcome was “inactive”.

Q: And the Z-AUC [2]?
A: The Z-AUC was -1.16 (inactive).

Q: And the Z-AUC [2, 7]?
A: The Z-AUC was -1.92.

Q: What about the Z-AUC ([2]; measured here: PEO4 Z-AUC) of the same molecule?
A: The Z-AUC was -1.33.

Q: Which results are given for NC[C@H]1O[C@H](O[C@H]2[C@H](O)[C@@H](O[C@H]3O[C@H](CO)[C@@H](O)[C@H](N)[C@H]3O)[C@H](N)C[C@@H]2N)[C@H](N)C[C@@H]1O?
A: Potency [3]: inactive; Potency [1]: inactive; Z-AUC [2]: -0.784 (inactive); Z-AUC [2, 7]: -0.522; Z-AUC ([2]; measured here: PEO4 Z-AUC): -0.139

Q: For CC1(O)CCC(C(C)(C)O)CC1 (stereo not given), which Potency [1] is on record?
A: The Potency was “inactive”.

Q: Which results are given for CC(=O)NCCCS(=O)(=O)O?
A: Potency [1]: inactive; Z-AUC [2]: 1.02 (inactive); Z-AUC [2, 7]: 1.45; Z-AUC ([2]; measured here: PEO4 Z-AUC): 1.03

Q: For COc1cc(C)c(/C=C/C(C)=C/C=C/C(C)=C/C(=O)O)c(C)c1C, which Potency [3] is on record?
A: Its Potency is “inactive”.

Q: What about the Potency [1] of the same molecule?
A: The Potency was 16.1 µM (active).

Q: What about the Z-AUC [2] of the same molecule?
A: The Z-AUC was 0.967 (inactive).

Q: What about the Z-AUC [2, 7] of the same molecule?
A: The Z-AUC was 0.941.

Q: And the Z-AUC ([2]; measured here: PEO4 Z-AUC)?
A: Its Z-AUC is 1.13.

Q: With S=C1SCN(Cc2ccccc2)CN1Cc1ccccc1 as the molecule, how does the Potency [1] read?
A: The Potency was 15.8 µM (active).

Q: Which Potency [1] does the source give for C=CCOc1ccc(CC(=O)O)cc1Cl here?
A: The Potency was “inactive”.

Q: With CN1C(=O)OC(C)(C)C1=O as the molecule, how does the Potency [1] read?
A: The Potency was “inactive”.

Q: For Cc1cc(-c2ccc(N=Nc3ccc4c(S(=O)(=O)O)cc(S(=O)(=O)O)c(N)c4c3O)c(C)c2)ccc1N=Nc1ccc2c(S(=O)(=O)O)cc(S(=O)(=O)O)c(N)c2c1O, which Potency [1] is on record?
A: The Potency was “inactive”.

Q: For CNC(=O)c1c(I)c(C(=O)NCC(=O)Nc2c(I)c(C(=O)O)c(I)c(C(=O)NCCO)c2I)c(I)c(N(C)C(C)=O)c1I, which Potency [1] is on record?
A: The Potency was “inactive”.

Q: Which outcome [1] does the source give for O=C1[O][Bi][O]c2ccccc21 here?
A: Its outcome is “inactive [at 0.409 µM]”.

Q: With O=C(O)c1ccc(NC(=O)[C@H](Cc2ccc(O)cc2)NC(=O)c2ccccc2)cc1 as the molecule, how does the Potency [1] read?
A: The Potency was “inactive”.

Q: Which Potency [1] does the source give for CCC(C(=O)NC(N)=O)c1ccccc1 (stereo not given) here?
A: The Potency was “inactive”.

Q: For COC(=O)[C@@H](N)CS, which Potency [1] is on record?
A: Its Potency is 10 µM (active).

Q: Which Potency [1] does the source give for C/C(=C\C(=O)OCCCCCCCCC(=O)O)C[C@@H]1OC[C@H](C[C@@H]2O[C@H]2[C@@H](C)[C@H](C)O)[C@@H](O)[C@H]1O here?
A: Its Potency is “inactive”.

Q: What about the outcome [4] of the same molecule?
A: The outcome was “inactive”.

Q: What about the outcome [5] of the same molecule?
A: The outcome was “inactive”.

Q: With CC(CN1c2ccccc2Sc2cccnc21)N(C)C (stereo not given) as the molecule, how does the Potency [1] read?
A: Its Potency is “inactive”.

Q: For CC1CC(OC(=O)C(O)c2ccccc2)CC(C)(C)C1 (stereo not given), which Potency [3] is on record?
A: Its Potency is “inactive”.

Q: And the outcome [4]?
A: Its outcome is “inactive”.

Q: And the outcome [6]?
A: Its outcome is “inactive”.

Q: Which Potency [1] does the source give for O=C(NNCS(=O)(=O)O)c1ccncc1 here?
A: Its Potency is 3.98 µM (active).

Q: Which Potency [1] does the source give for OCCN1CCN(CC/C=C2/c3ccccc3Sc3ccc(Cl)cc32)CC1 here?
A: Its Potency is “inactive”.

Q: Which Potency [3] does the source give for C=CC[C@@H]1/C=C(\C)C[C@H](C)C[C@H](OC)[C@H]2O[C@@](O)(C(=O)C(=O)N3CCCC[C@H]3C(=O)O[C@H](/C(C)=C/[C@@H]3CC[C@@H](O)[C@H](OC)C3)[C@H](C)[C@@H](O)CC1=O)[C@H](C)C[C@@H]2OC here?
A: Its Potency is “inactive and 2.55 µM (active)”.

Q: And the Z-AUC [2]?
A: Its Z-AUC is 1.09 (inactive).

Q: And the Z-AUC [2, 7]?
A: The Z-AUC was 0.699.

Q: What about the Z-AUC ([2]; measured here: PEO4 Z-AUC) of the same molecule?
A: The Z-AUC was 1.02.

Q: Which Potency [1] does the source give for O=C(Nc1ccc(O)cc1)c1ccccc1O here?
A: The Potency was “inactive”.

Q: For CC(O)[C@H]1CC[C@H]2[C@@H]3CC[C@@H]4C[C@@H](O)CC[C@]4(C)[C@H]3CC[C@]12C (stereo not given in full), which Potency [1] is on record?
A: The Potency was “inactive”.
